PubChem BioAssay
Active and inactive are the calls of the source.

Legend:
[1] = anti-His antibody binders, primary screen, artefact control for SMM control protein annotation, biochemical, small-molecule microarray, 635 nm fluorescence (AID 1128); details: anti-His Alexa647 antibody binding, higher = more signal;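 note: score merges feature fluorescence with signal-to-noise for each printed compound spot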
[2] = system: Human papillomavirus type 1a E7 protein (residues 1-88); experiment: HPV1a E7 small-molecule binders, primary screen, biochemical, small-molecule microarray, residues 1-88, 635 nm (AID 1129); details: small-molecule microarray binding, fluorescence 635 nm; higher = more signal
[3] = biological target: Focal adhesion kinase 1 (Homo sapiens) (UniProt Q05397); experiment: small-molecule microarray binders of FAK, primary screen, biochemical, 635/667 nm fluorescence, BSA, DTT (AID 1130); details: PTK2 binding, 635 nm fluorescence, higher = more signal;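 note: composite of spot emission at 667 nm and signal to noise over triplicate slides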
[4] = system: Fibrinogen (Alexa647-labelled); experiment: fibrinogen binders on compound microarrays, profiling panel, artefact control for SMM control-protein annotation, biochemical, small-molecule microarray, 635/667 nm fluorescence (AID 1131); details: fibrinogen-A647 binding fluorescence, higher = more signal;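 note: z-score merges 667 nm fluorescence with per-spot signal-to-noise over triplicate slides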
[5] = biological target: Follistatin (Homo sapiens) (UniProt P19883); experiment: follistatin binders on small-molecule microarrays, primary screen, biochemical, small-molecule microarray, 635/667 nm fluorescence (AID 1132); details: FST binding, 635 nm fluorescence, higher = more signal
[6] = biological target: Fibroblast growth factor 2 (Homo sapiens) (UniProt P09038); experiment: FGF2 binders on small-molecule microarrays, primary screen, biochemical, small-molecule microarray, 635/667 nm fluorescence (AID 1133); details: small-molecule microarray binding, FGF2, fluorescence 635/667; higher = more signal
[7] = mitochondrial membrane potential change in A549 cells, profiling panel, cell-based, JC-1 fluorescence, basal, 24 h, 100 nL (AID 1138); details: higher = more signal;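 note: A549 lung adenocarcinoma cells under basal conditions with no added stimulus; test concentration not given here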
Lefty1 = Lefty1 binders on small-molecule microarrays, primary screen, biochemical, small-molecule microarray, 635/667 nm fluorescence (AID 1139); details: small-molecule microarray binding, fluorescence 635/667; higher = more signal
[8] = system: wheat germ agglutinin (Triticum aestivum), Alexa647-labelled; experiment: wheat germ agglutinin binders on compound microarrays, profiling panel, artefact control for SMM control-protein annotation, biochemical, small-molecule microarray, 635/667 nm fluorescence (AID 1140); details: WGA-A647 binding, 635 nm fluorescence, higher = more signal;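 note: score merges 667 nm feature emission with signal to noise over triplicate slides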
[9] = biological target: Luciferin 4-monooxygenase (Photinus pyralis) (UniProt P08659); experiment: firefly luciferase enzyme inhibitors, primary screen, biochemical, luminescence, purified enzyme, 2006 set (AID 1141); details: SteadyGlo luminescence, 30 min, higher = more signal, called active from +8 up or from −8 down;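 note: cell-free assay with purified firefly luciferase at 100 ng per well in PBS; test concentration not given here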
Sequence of Luciferin 4-monooxygenase (Photinus pyralis) (P08659 whole entry, looked up): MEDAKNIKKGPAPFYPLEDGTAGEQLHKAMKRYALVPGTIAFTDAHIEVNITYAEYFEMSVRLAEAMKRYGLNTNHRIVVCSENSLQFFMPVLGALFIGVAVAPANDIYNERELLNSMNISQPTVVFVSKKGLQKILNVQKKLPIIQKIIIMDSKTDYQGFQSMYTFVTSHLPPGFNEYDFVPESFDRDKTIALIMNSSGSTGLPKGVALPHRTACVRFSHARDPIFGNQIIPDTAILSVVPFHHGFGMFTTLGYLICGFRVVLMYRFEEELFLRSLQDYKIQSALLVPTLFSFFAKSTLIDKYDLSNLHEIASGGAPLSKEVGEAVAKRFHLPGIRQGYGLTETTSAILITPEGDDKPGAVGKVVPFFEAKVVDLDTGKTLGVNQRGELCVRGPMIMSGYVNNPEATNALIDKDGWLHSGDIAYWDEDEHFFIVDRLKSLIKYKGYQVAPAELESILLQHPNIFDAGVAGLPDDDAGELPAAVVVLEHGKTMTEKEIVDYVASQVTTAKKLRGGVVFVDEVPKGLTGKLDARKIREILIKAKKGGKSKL

Sequence of Fibroblast growth factor 2 (Homo sapiens) (P09038 whole entry, looked up): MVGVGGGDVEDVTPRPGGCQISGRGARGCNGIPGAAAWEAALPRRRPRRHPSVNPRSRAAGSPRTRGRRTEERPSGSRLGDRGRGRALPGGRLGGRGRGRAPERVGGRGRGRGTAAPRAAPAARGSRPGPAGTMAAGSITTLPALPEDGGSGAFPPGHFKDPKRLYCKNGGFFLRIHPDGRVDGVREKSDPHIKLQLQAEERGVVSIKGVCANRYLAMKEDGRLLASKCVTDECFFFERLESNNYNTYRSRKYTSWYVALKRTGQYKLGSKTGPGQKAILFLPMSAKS
Sequence of Follistatin (Homo sapiens) (P19883 whole entry, looked up): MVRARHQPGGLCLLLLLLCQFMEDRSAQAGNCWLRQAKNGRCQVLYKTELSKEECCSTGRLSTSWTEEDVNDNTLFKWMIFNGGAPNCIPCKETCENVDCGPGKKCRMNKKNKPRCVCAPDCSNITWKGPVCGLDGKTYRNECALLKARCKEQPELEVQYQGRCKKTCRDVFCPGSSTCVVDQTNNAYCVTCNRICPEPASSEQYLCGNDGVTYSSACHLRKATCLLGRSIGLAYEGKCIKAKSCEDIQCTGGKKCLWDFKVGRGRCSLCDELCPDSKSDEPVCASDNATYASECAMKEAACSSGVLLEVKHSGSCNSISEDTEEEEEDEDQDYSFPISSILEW
Sequence of Focal adhesion kinase 1 (Homo sapiens) (Q05397 whole entry, looked up): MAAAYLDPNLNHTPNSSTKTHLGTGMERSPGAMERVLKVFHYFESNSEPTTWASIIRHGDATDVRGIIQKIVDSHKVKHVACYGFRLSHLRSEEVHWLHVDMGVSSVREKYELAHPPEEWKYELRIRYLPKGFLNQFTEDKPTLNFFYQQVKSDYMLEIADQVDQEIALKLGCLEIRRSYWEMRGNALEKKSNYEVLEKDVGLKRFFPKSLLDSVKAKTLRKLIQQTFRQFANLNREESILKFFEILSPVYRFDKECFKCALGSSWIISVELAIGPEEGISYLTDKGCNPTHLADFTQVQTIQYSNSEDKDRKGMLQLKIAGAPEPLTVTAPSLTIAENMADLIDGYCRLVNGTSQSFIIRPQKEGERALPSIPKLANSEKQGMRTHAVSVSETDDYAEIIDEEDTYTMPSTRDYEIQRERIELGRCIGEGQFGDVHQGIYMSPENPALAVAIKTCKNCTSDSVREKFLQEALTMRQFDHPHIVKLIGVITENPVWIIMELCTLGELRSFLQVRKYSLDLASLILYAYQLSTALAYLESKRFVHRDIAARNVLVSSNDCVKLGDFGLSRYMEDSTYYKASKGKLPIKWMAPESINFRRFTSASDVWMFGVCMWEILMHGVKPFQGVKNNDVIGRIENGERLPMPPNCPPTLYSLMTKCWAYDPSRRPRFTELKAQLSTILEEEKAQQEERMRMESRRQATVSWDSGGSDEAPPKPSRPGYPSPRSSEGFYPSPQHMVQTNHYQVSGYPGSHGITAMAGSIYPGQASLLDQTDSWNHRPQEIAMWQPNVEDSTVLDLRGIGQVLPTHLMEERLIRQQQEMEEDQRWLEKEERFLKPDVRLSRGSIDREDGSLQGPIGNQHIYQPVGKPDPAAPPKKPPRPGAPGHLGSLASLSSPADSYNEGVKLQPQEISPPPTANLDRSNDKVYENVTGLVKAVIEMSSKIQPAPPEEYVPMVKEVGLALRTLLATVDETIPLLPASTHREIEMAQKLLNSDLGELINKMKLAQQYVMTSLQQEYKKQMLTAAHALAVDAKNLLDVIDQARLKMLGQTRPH

Structure (SMILES)	composite z-score [1]	composite z-score [2]	composite z-score [3]	composite z-score [4]	composite z-score [5]	composite z-score [6]	z-score [7]	composite z-score (Lefty1)	composite z-score [8]	z-score [9]
C=CCOC(=O)[C@@H]1[C@H]2C(=O)O[C@H](c3ccccc3)[C@H](c3ccccc3)N2[C@H](c2ccc(OCCOC(=O)[C@@H]3C[C@@H]4C(=O)N[C@@H](CCCC[N+](C)(C)C)C(=O)N4[C@@H]3c3ccc(O)cc3)cc2)[C@@]12C(=O)Nc1ccc(I)cc12	2.68	1.15	0.67	0.412	1.12	1.24	-1.76	1.08	0.216	-2.38 (inactive)
CCCC[C@@H](O)C1=C(COc2ccccc2)C[C@H]2C(=O)N(Cc3ccccc3)C(=O)[C@H]2[C@H]1CO	-0.412	-0.0512	-0.0235	0.832	0.269	0.275	0.85	0.634	0.371	-1.25 (inactive)
CC(C)N1C(=O)c2ccccc2[C@@H](C(=O)NCCN2CCOCC2)[C@@H]1c1ccc(CO)cc1	1.3	-0.736	-0.378	-1.99	-0.0463	-1.57	0.156	-0.786	-1.23	0.128 (inactive)
CCCCCCc1nc(Cc2cc(OC)c(OC)c(OC)c2)cc2c1[Si](C(C)C)(C(C)C)OC2	-0.215	-0.517	-0.191	-0.0217	0.422	0.521	0.185	0.566	-0.0555	0.809 (inactive)
CCC1=C2CN(Cc3ccccc3)[C@@H](C(=O)Cc3ccccc3)C2C=CCC1 (stereo not given in full)	0.797	-0.0353	-0.383	0.666	0.578	0.0052	-1.22	0.352	0.557	0.313 (inactive)
CN1C(=O)C2C=CC(C(O)c3cccn3C)N(Nc3ccc([N+](=O)[O-])cc3[N+](=O)[O-])C2C1=O (stereo not given)	0.421	0.414	0.0533	-0.232	-0.201	0.275	0.0408	-0.583	0.408	0.679 (inactive)
[N-]=[N+]=Nc1ccccc1C[C@@]1(C(=O)NCCN2CCOCC2)N=C(c2ccc(OCCCO)cc2)O[C@@H]1c1ccccc1N=[N+]=[N-]	2.81	1.24	0.587	0.989	1.2	0.752	-0.381	0.383	0.898	-1.71 (inactive)
COc1ccc(C(=O)Nc2ccc(CN3C(=O)[C@]4(O[C@H](CC(=O)N5Cc6ccccc6C[C@H]5CO)[C@@H]([Si](C)(C)c5ccc(OC)cc5)[C@@H]4C)c4ccccc43)cc2)cc1	1.46	1.16	0.353	0.547	1.1	1.35	-0.615	1.08	0.75	-0.379 (inactive)
CCCC=C(CCC)[C@@H](NP(=O)(c1ccccc1)c1ccccc1)c1ccc(-c2ccccc2)cc1	0.809	1.21	0.332	0.997	1.11	-0.0567	-2.3	0.38	1.25	2.64 (inactive)
COc1cc2c(cc1O)C(c1ccc(CN3CCCC3)cc1)N(Cc1cc3c(cc1Br)OCO3)CC2 (stereo not given)	-0.381	-0.367	0.171	0.516	0.0395	-0.73	1.11	-0.268	0.688	-1.37 (inactive)
COC(=O)[C@@]1(Cc2ccc(OC)cc2)[C@H]2c3cc(C(=O)N(C)C)n(Cc4ccc(OC(F)(F)F)cc4)c3C[C@H]2CN1C(=O)c1ccccc1	-0.399	0.299	1.14	0.808	-0.295	-0.555	0.517	-0.878	0.0102	0.86 (inactive)
C=CCN1C(=O)[C@]2(CCC(=O)OC(C)(C)C)N=C(c3ccc(OCCCO)cc3)O[C@@H]2c2ccccc21	2.42	0.944	0.469	0.317	1.19	-0.132	0.859	0.467	0.27	-5.66 (inactive)
CC(C)C(CO)N1C(=O)[C@@H]2C3C(=O)OCCC/C=C\[C@H]3OC23C=CCN(c2ccc4ccccc4c2)C(=O)[C@@H]13 (stereo not given in full)	-0.236	-0.696	0.374	-1.62	-0.0619	-1.02	0.723	0.0124	0.562	-0.526 (inactive)
COc1cccc(C)c1NC(=O)O[C@H]1[C@H](OC(=O)Nc2ccc3c(c2)OCO3)[C@@H](OC(=O)Nc2ccc3c(c2)OCO3)[C@@H](OC)O[C@@H]1CO	0.4	1.25	1.09	0.988	1.28	0.887	-0.588	1.28	1.15	-5.18 (inactive)
COC(=O)C1=CC(CCCO)=CC(c2cccs2)N(Cc2cccc(OC(F)(F)F)c2)C=C1C(=O)OC (stereo not given)	1.51	1.23	2.18	0.972	1.23	-0.141	1.87	0.233	1.13	-1.41 (inactive)
CC[C@@H]1C=C(C(=O)O)[C@H](c2ccc(C#N)cc2)N1S(=O)(=O)c1ccc(C)cc1	3.35	0.845	0.941	-0.0509	-0.594	-0.105	-0.0902	-0.833	1.09	0.522 (inactive)
